According to the supplement of paper PMC6555819:

Tests used:
Assay in all cases: PBM binding z-score (relative to random genomic background probes); higher = stronger binding; sequences stand for … in GC…GCGATTGACAGCGTAGAATGAAGG
[1] = tested on: PPARg:RXRa DBDmut IVT, anti-RXR (DBD mutation: RXRa K156A/R161A, NR concentration 270 nM, RXRa partner concentration 90 nM)
In short: (§1)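 The probes on custom Agilent 4×180K protein-binding microarrays were double-stranded, with 34-nt variable regions bearing direct-repeat seeds, single-nucleotide variants, half-site ablations and random human genomic background sequences. Incubation lasted 1 h with ligand-free nuclear receptor dimers in PBS pH 7.4, 2% milk, 0.02% Triton X-100, 1 mM DTT, 0.2 mg/mL BSA and 0.4 mg/ml salmon testes DNA. Antibodies against each partner (one per run) detected bound dimers, and fluorescence scans were regression-normalized. Binding z-scores take the random background probes as reference.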

[2] = tested on: PPARg:RXRa IVT, anti-PPARg (NR concentration 270 nM, RXRa partner concentration 90 nM)
In short: as §1

[3] = tested on: PPARg DBDmut:RXRa IVT, anti-PPARg (DBD mutation: PPARg1 K132A/R137A, NR concentration 270 nM, RXRa partner concentration 90 nM)
In short: as §1

[4] = tested on: PPARg DBDmut IVT, anti-PPARg (DBD mutation: PPARg1 K132A/R137A, NR concentration 270 nM)
In short: as §1

[5] = tested on: PPARg homodimer (NR concentration 180 nM)
In short: as §1

[6] = tested on: PXR:RXRa (NR concentration 270 nM, RXRa partner concentration 90 nM)
In short: as §1

[7] = tested on: PXR homodimer (NR concentration 270 nM)
In short: as §1

[8] = tested on: RARa:RXR (NR concentration 270 nM, RXRa partner concentration 90 nM)
In short: as §1

[9] = tested on: RARa homodimer (NR concentration 270 nM)
In short: as §1

[10] = tested on: RARb:RXRa (NR concentration 270 nM, RXRa partner concentration 90 nM)
In short: as §1

| Sequence | PBM binding z-score [1] | PBM binding z-score [2] | PBM binding z-score [3] | PBM binding z-score [4] | PBM binding z-score [5] | PBM binding z-score [6] | PBM binding z-score [7] | PBM binding z-score [8] | PBM binding z-score [9] | PBM binding z-score [10] |
| --- | --- | --- | --- | --- | --- | --- | --- | --- | --- | --- |
| TAGCCTGGGTCATGCGGGCCAGTATAGTGTCGGC | 0.519 | 2.76 | -0.229 | 0.545 | 0.758 | 1.64 | -0.615 | 2.42 | -0.605 | 3.18 |
| TCTAGCAGGCCAGGGGGTCACTCAAGAGGTACGG | 1.72 | 3.02 | 2.08 | 1.84 | 2.2 | 4.43 | 0.579 | 5.03 | 0.104 | 3.16 |
| TTACCAAGGTGAGCTAAGGTCGTTGATCCAACTC | 1.04 | 1.93 | -0.698 | -0.173 | 0.0568 | 4.6 | 0.308 | 2.41 | -1.25 | 1.91 |
| TCTTGTAGAACAAGCAGGTTAAGAAAGCCTGAGT | 1.62 | 0.593 | 0.632 | -0.0834 | -0.0982 | 0.365 | 0.0921 | 0.607 | -0.498 | 0.0626 |
| AATTCAGGGTCATCGTAGGCCAGAGTACGCACAG | 3.42 | 4.57 | 2.45 | 3.09 | 2.85 | 5.49 | 1.43 | 5.54 | 1.45 | 4.45 |
| CCGACTGGGGCAAGGTTATCATAACGCACAGCCA | 3.18 | 3.27 | -0.411 | -0.512 | 0.593 | 0.253 | -0.27 | 0.986 | -0.0927 | 1.5 |
| GTACCAAGGTGAATAGGTCGTTGAAGAGTAGGCG | 1.8 | 2.92 | 0.0444 | -0.34 | 1.08 | 1.12 | 0.219 | 1.79 | 0.784 | 1.94 |
| CGAATTAGGTCAGAACAGGACAGTGAAGGATGAT | 7.02 | 7.15 | 2.8 | 1.42 | 1.73 | 1.09 | 0.149 | 1.31 | 1.19 | 3.29 |
| CGTCCAAGGTCAGAGAGGTCAATGAATGCCGAGT | 3.1 | 3.52 | -0.295 | -0.854 | 5.37 | 6.76 | 13.7 | 6.55 | 3.02 | 5.17 |
| ACTAGCAGGCCAAGTTTGGGTCCCTCAAACAAAG | 0.359 | -0.00665 | -1.13 | -1.25 | -0.378 | -0.465 | -0.57 | -0.00931 | -0.776 | 0.3 |
| CCGAGTAGGTTATGGGGCATTCATGCAACGGTGA | 3.37 | 3.49 | -0.836 | 0.00847 | 0.908 | 0.114 | -0.204 | 0.175 | 0.24 | 0.981 |
| TCTTGTAGATCAAAGTTTAAGAAAGCCGAAGCCT | 2.31 | 1.66 | 0.921 | 0.574 | 0.293 | 0.685 | 0.403 | 0.864 | 0.333 | 0.69 |
| AATACAGGGTCATCGTAGGCCAGAGAACGCACAG | 3.24 | 4.03 | 1.71 | 1.62 | 2.96 | 5.14 | 0.451 | 5.41 | 1.51 | 4.56 |
| TCTAGCAGTCCAGAGGGTCACTCAAGAGGTACGG | 0.669 | 0.15 | -0.632 | -0.476 | 0.412 | 1.67 | -0.406 | 2.48 | 0.0783 | 2.07 |
| TAGCCTAGGTCATTCAGGGACCAGTATAGAAAGC | 0.873 | 2.72 | 0.102 | -0.132 | 0.904 | 1.67 | -0.229 | 2.18 | -0.017 | 3.57 |
| CCTTACGGGTCAAGTTTATAGCACGGGTGGTACG | 2.03 | 3.32 | 1.11 | -0.333 | 4.02 | 3.89 | 0.698 | 4.34 | 1.46 | 4.19 |
| AGAATGAGGTTACCAAAGATCAGGGACACGCTTG | 4.01 | 3.4 | 0.894 | 0.0801 | 0.873 | 1.29 | 0.182 | 2.1 | 0.459 | 2.14 |
| TAGCCTAGGTCATTCAGGGGCCAGTATCGAAAGC | 1.77 | 2.83 | 0.988 | -0.403 | 1.28 | 2.47 | 0.344 | 3.36 | -0.599 | 3.67 |
| GGAACGAGGGCATTCGACTTGATAGCATGGCGAT | 2.67 | 2.21 | 0.442 | 0.0396 | -0.0413 | 0.499 | 0.283 | -0.119 | -0.012 | 1.6 |

| Sequence | PBM binding z-score [1] | PBM binding z-score [2] | PBM binding z-score [3] | PBM binding z-score [4] | PBM binding z-score [5] | PBM binding z-score [6] | PBM binding z-score [7] | PBM binding z-score [8] | PBM binding z-score [9] | PBM binding z-score [10] |
| --- | --- | --- | --- | --- | --- | --- | --- | --- | --- | --- |
| CAATCTAGGTCAAGGTCAAAGTCGGTTTGTGCCA | 8.63 | 8.84 | 5.16 | 1.26 | 4.33 | 5.3 | 1.93 | 5.63 | 1.12 | 4.9 |
| CGAACTAGGTAATTGACAGGACAGTGAATAGTAA | 5.41 | 4.17 | 0.954 | 0.672 | 0.615 | -0.222 | -0.131 | -0.274 | 0.178 | -0.185 |
| CAGACAGGGTCAGCTAGGCCAGAGTAGGGACGGC | 0.343 | 1.7 | -0.372 | -0.169 | 1.26 | 1.72 | -0.203 | 2.83 | -0.174 | 3.84 |
| ACAGACTGGTGATGAAGGTAACTCAGGCTATCAT | -0.615 | -0.401 | 0.194 | -0.143 | -0.6 | -0.651 | -0.0629 | -0.424 | 0.115 | -0.396 |
| CGTCCAAGGTCATAGGAGGTCCGTGAAGACAGAT | 3.08 | 3.47 | 0.84 | 0.63 | 3.87 | 4.93 | 1.26 | 4.68 | 1.62 | 5.04 |
| TGGCCTAGGTCATTCAGGGGCCAGTATAGAAAGC | 1.06 | 2.22 | -0.515 | -0.779 | 1.82 | 2.48 | -0.213 | 3.77 | 0.313 | 3.94 |
| TCTTCTAGGTCAACGATGGTCAGCTAATCTGCTA | 7.21 | 7.26 | 2.6 | 3.07 | 2.69 | 2.23 | 0.345 | 2.8 | 1.21 | 4.31 |
| AGATGTAGGTTAAGGGTCATTCAGGTTGGTTCGC | 7.33 | 7.46 | 1.97 | 1.04 | 3.44 | 5.52 | 3.11 | 6.2 | 2.4 | 3.66 |
| GGAACGAGGGCTAGTTGATAGCAGAGTTTGATGG | 0.122 | -0.508 | -0.313 | -0.827 | -0.214 | -0.534 | -0.283 | -0.627 | -0.525 | -0.19 |
| ATACCAAGGTGATCGTTAGGTCGTTGATACTAAC | 0.451 | 1.04 | 0.332 | 1.27 | 0.52 | 0.494 | 0.467 | 1.25 | 0.0968 | 0.816 |
| GGAACGAGGGCAAGTTGAAAGCAGAGTTTGATGG | 3.88 | 2.91 | -0.0232 | -0.635 | 0.201 | 0.652 | 0.377 | 0.519 | -0.328 | 2.53 |
| CACACTAGGTCACGAAAGGTCAAAGTCGAATGAC | 7.74 | 8.37 | 3.1 | 1.95 | 5.51 | 7.26 | 2.87 | 7.78 | 2.46 | 5.97 |
| CGTCCAAGGTCAATGCCAGGTCAGTGAAAGCATT | 2.99 | 3.63 | 0.209 | -0.326 | 7.26 | 5.48 | 2.85 | 6.58 | 1.59 | 5.39 |
| ATACCATGGTGATCGTGAGGTCGTTGATACTAAC | -0.0684 | 0.0915 | -0.0138 | 0.737 | 0.319 | 1.75 | 1.17 | 1.27 | -0.088 | 0.235 |
| CCTACTGGGCCATTCAGTGGTCATTGATCATATG | 3.99 | 3.43 | -0.19 | -0.875 | -0.524 | -0.597 | -0.649 | -0.725 | -0.259 | 0.368 |
| CGTCCAAGGTCAGCAGGTCAGTGGAAGCGACGTG | 2.83 | 3.58 | -0.161 | -0.183 | 2.96 | 3.57 | 0.377 | 4.3 | 0.462 | 5.23 |
| CAAACTAGGTCAAGAGGTCTAAGTCCGCTTCCCG | 7.99 | 8.45 | 1.43 | 2.57 | 1.86 | 1.66 | -0.00755 | 2.65 | 0.497 | 4.1 |
| TCGAGTAGGTTAGGGGCATTGAGAATGGCGTCGA | 1.85 | 1.45 | -1.19 | -0.696 | 1.3 | 0.449 | 0.233 | 0.211 | -0.562 | 1.03 |
| TCTCGGAGGACATGAAAGGTCAGAGCTCGACATC | 2.04 | 1.1 | -0.0886 | -0.561 | 2.54 | 3.59 | 0.0503 | 3.72 | 0.458 | 3.99 |
